From the supplement of paper PMC10338343
± gives the standard deviation.

Assays:
[1] = tested on: MILI (PIWIL2) piRISC loaded with piRNA #1 (26 nt); experiment: pre-steady-state target cleavage rate (min^-1); guide: piRNA #1 5'p-UGAGGUAGUAGGUUGUAUAGUAUCCA; higher = faster piRNA-guided slicing of the target; conditions: auxiliary factor: 500 nM mouse GTSF1
Method in brief: (§1)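 Using HEPES–potassium acetate buffer at 33 °C, 1 nM active affinity-purified piRISC with a single synthetic guide was mixed with 0.1 nM transcribed, DNA-blocked target RNA library for 0–8 or 0–960 min, with or without 500 nM GTSF1 partner protein. Uncleaved targets were sequenced and normalised to depth and to weakly complementary targets, and three trials were pooled with k3 capped at 0.0001 min^-1. A burst-and-steady-state fit gave the pre-steady-state cleavage rate.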

[2] = tested on: EfPiwi piRISC loaded with piRNA #1 (26 nt); experiment: pre-steady-state target cleavage rate (min^-1); auxiliary factor: 500 nM Ephydatia muelleri Gtsf1; guide: piRNA #1 5'p-UGAGGUAGUAGGUUGUAUAGUAUCCA; MIWI and MILI are mouse PIWI proteins and EfPiwi is from a freshwater sponge; tags in brackets are library labels; higher = faster piRNA-guided slicing of the target
Method in brief: as §1

| Sequence | pre-steady-state target cleavage rate [1] | pre-steady-state target cleavage rate [2] |
| --- | --- | --- |
| GGAGUGGAUACUAUCAACCUACUACCUCA | 0.186 ± 0.0098 | 0.0872 ± 0.035 |
| GGAGAGGGUACUAUACAACCUACUACCUCA | 0.145 ± 0.013 | 0.0162 ± 0.0072 |
| GGAGACCUUUCUAUACAACCUACUACCUGA | 0.0728 ± 0.013 | 0.0049 ± 0.0044 |
| GGAGACGAUACUAUACAUCCUUCUACCUCA | 0.0277 ± 0.0037 | 0.00356 ± 0.0021 |
| GGAGACCAUACUAUACAACCUACUACCAGA | 0.169 ± 0.027 | 0.00458 ± 0.0019 |
| GGAGACCUAACCAUACAACCUACUACCUCA | 0.12 ± 0.072 | 0.0143 ± 0.0069 |
| GGAGACGAUAGUAUACAACCUACUACCUCA | 0.147 ± 0.011 | 0.00758 ± 0.0036 |
| GGAGACCUAACUAUACAACCUACUACCCA | 0.0749 ± 0.027 | 0.00326 ± 0.0026 |
| GGAGAGGAUAUUAUACAACCUACUACCUCA | 0.157 ± 0.0082 | 0.0615 ± 0.023 |
| GGAGACGAUACUAUACAACCUCACUACCUCA | 0.00413 ± 0.0033 | 0.0049 ± 0.0024 |
| GGAGAGGAGUACUAUACAACCUACUACCUCA | 0.0702 ± 0.0063 | 0.00348 ± 0.003 |
| GGAGACGAUACUAUACAACCUACUAGCUCA | 0.11 ± 0.019 | 0.00381 ± 0.0011 |
| GGAGACGAUACUAUUCAACCUACUACCACA | 0.161 ± 0.014 | 0.00322 ± 0.0017 |
| GGAGACGAUACUAUACACCCUACUACCUCA | 0.081 ± 0.0091 | 0.011 ± 0.0045 |
| GGAGACCUAUCAUAACAACCUACUACCUCA | 0.0143 ± 0.0053 | 0.00531 ± 0.0037 |
| GGAGAGGAUAGUAUACAACCUACUACCUGA | 0.0327 ± 0.0082 | 0.00298 ± 0.0022 |
| GGAGACCAUACUAUACAACGUACUAGCUCA | 0.00786 ± 0.0034 | 0.00358 ± 0.0035 |
| GGAGUGGAUACUAUACAACGUACUACGUCA | 0.0108 ± 0.0027 | 0.0036 ± 0.0015 |
| GGAGACCAUACUAUACAACCUACUACCUAA | 0.139 ± 0.015 | 0.0194 ± 0.0072 |
| GGAGUGGAUACUAUACAACCUAGUACCUCA | 0.0508 ± 0.0096 | 0.00414 ± 0.0012 |
